This is an account of results in PubChem BioAssay AID2284104 (EPA ToxCast).

Active and inactive are the calls of the source. How the source made its calls: active means hit-call score of the fitted dose curve at least 0.9, where 1 is the maximum; inactive means score below 0.9.

In this assay the target is human PRAK CAMK Kinase, MAPKAPK5 (gene 8550) (UniProt Q8IW41). In words: ERF_TW_ENZ_hMAPKAPK5: Eurofins (ERF) Enzymatic Radiometric [10 uM ATP] LeadHunter Assay for human PRAK CAMK Kinase. As for the experimental part: ERF_TW_ENZ_hMAPKAPK5 is a biochemical, single-readout assay that uses extracted gene-proteins in a cell-free assay. Measurements were taken 0.5 hour after chemical dosing in a 96-well plate. See PRAK Human CAMK Kinase Enzymatic Radiometric Assay [10 uM ATP], Panlabs.ERF_TW_ENZ_hMAPKAPK5 is an assay component calculated from the ERF_TW_ENZ_hMAPKAPK5 assay. It is designed to measure enzyme activity using a type of enzyme reporter as detected by scintillation counting with radiometry technology.Data from the assay component ERF_TW_ENZ_hMAPKAPK5 was analyzed at the assay endpoint, ERF_TW_ENZ_hMAPKAPK5, in the positive analysis fitting direction relative to DMSO as the negative control and baseline of activity. Using a type of enzyme reporter, loss-of-signal activity can be used to understand changes in enzymatic activity as they relate to gene MAPKAPK5. To generalize the intended target to other relatable targets, this assay endpoint is annotated to the kinase intended target family, where the subfamily is serine/threonine kinase.
Chain of human PRAK CAMK Kinase, MAPKAPK5 (gene 8550) (Q8IW41 whole entry, looked up): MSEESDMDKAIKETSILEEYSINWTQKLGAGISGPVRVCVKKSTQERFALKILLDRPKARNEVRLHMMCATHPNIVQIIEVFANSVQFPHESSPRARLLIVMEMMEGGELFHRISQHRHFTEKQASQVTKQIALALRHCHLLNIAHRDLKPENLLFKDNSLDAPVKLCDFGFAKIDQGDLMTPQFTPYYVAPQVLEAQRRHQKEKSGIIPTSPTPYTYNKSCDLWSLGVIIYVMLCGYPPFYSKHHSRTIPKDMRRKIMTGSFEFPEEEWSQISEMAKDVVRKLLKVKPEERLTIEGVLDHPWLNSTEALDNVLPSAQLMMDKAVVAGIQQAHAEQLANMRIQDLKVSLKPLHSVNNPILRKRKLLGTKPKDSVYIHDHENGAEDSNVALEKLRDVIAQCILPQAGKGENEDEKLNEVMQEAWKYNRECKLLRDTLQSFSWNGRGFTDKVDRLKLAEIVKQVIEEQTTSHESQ
Human recombinant protein kinase PRAK expressed in insect Sf21 cells is used. Test compound is preincubated with 0.44 U/ml enzyme in modified MOPS buffer pH 7.2 for 15 minutes at 37C. […] An aliquot is removed and counted to determine the amount of [32P]PRAK substrate. […]
As usually defined, the AC50 is the concentration giving half of the maximal activity seen. Consider `O=C(/C=C/c1ccc(O)cc1)CC(=O)/C=C/c1ccc(O)cc1`, for which the AC50 was 1.02 µM (active).
